From PubChem BioAssay (NCATS) come the findings set out here.

Several values for one entry are separate records, joined by “and”; a condition that tells them apart may be missing. Identical values can stand only once. Inconclusive results are not listed. Activity calls are given as the source filed them. The call rests on the fitted dose curve; in most records, active means well fitted inhibition curve with a large enough effect; inconclusive means small, poorly fitted or top-dose-only effect; inactive means flat fitted curve, though single readings scatter.
On the % scale 0 is the no-effect control and ±100 the full control effect; potency means the concentration at half of the fitted maximal effect.

The nature of the assay: P-glycoprotein substrates identified in KB-8-5-11 adenocarcinoma cell line, qHTS therapeutic library screen (AID 1346987). Further: nearly all actives have a fitted effect of over 65% in size. Conditions: KB-8-5-11 (P-gp overexpressing) viability, CellTiter-Glo, 72 h; series mostly up to 44.5 µM; activity change, negative = cytotoxicity: at the top concentration. Summed up: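 In this qHTS, P-gp-rich KB-8-5-11 cells received library compounds across a concentration range. Viability was quantified by luminescence after 72 h at 37 degree C.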
For the compound `C=C1CCC[C@]2(C)CC/C(=C(/CO)C(=O)OC)C[C@@H]12`, the “activity change, negative = cytotoxicity” value is -1.04% (inactive).

`N#Cc1ccc(-c2ccc(S(=O)(=O)Nc3cccc(N)n3)cc2)cc1`: the “activity change, negative = cytotoxicity” value is -22% (inactive).

As to `CC(=O)OCC(=O)[C@@]12O[C@@H]1C[C@H]1[C@@H]3CC=C4C[C@@H](O)CC[C@]4(C)[C@H]3CC[C@@]12C`, the “activity change, negative = cytotoxicity” value is 6.83% (inactive).

In the case of `Cc1cc2occ(CN(C)CCN(C)Cc3cn(-c4cccc(C(F)(F)F)c4)c4ccccc34)c(=O)c2cc1C`, the Potency was 18.4 µM (active).

Consider `O=C(Nc1cnc(Cl)nc1)c1ccc(F)c(F)c1`, for which the “activity change, negative = cytotoxicity” value is 2.18% (inactive).

Regarding `O=C(NCCCNC(=O)c1ccc[nH]c1=O)c1cc(-c2ccccc2)on1`, the “activity change, negative = cytotoxicity” value is -19.4% (inactive).

In the case of `COc1ccc2c(c1O[C@H]1CCNC1)CCC2`, the “activity change, negative = cytotoxicity” value is 2.35% (inactive).

For `N[C@@H]1c2cccnc2[C@H](OC(=O)N2CCC(n3c(=O)[nH]c4ncccc43)CC2)CC[C@H]1c1cccc(F)c1F`, the “activity change, negative = cytotoxicity” value was -12.1% (inactive).

As to `C1=Cc2ccccc2C(=C2CCN(CCCCc3nn[nH]n3)CC2)c2ccccc21`, the call was inactive.

Regarding `C=C(C)[C@@H]1CC[C@]2(C(=O)O)CC[C@]3(C(=O)O)[C@H](CCC4[C@@]5(C)CCC(=O)C(C)(C)C5CC[C@]43C)C12` (some centres not stated), the “activity change, negative = cytotoxicity” value was -14.5% [at 17.3 µM] (inactive).

As to `O=P(O)(O)OC(Cn1cncn1)(Cn1cncn1)c1ccc(F)cc1F`, the “activity change, negative = cytotoxicity” value is 9.23% (inactive).

In the case of `CCNC1(C(N)=O)CCN(c2ncnc3c2nc(-c2ccccc2Cl)n3-c2ccc(Cl)cc2)CC1`, the “activity change, negative = cytotoxicity” value is -10.4% (inactive).

`Fc1ccc2[nH]ccc2c1-c1nc(N2CCOCC2)c2sc(CN3CCN(CC4CC4)CC3)cc2n1`: the Potency was 20.6 µM (active).

With `COCc1c(Cl)ccc2c1CC[C@H]2c1ncc[nH]1`, the “activity change, negative = cytotoxicity” value was -13.2% (inactive).

Consider `C=C1CC2C3CCC4=CC(=O)C=C[C@]4(C)[C@@]3(F)[C@@H](O)C[C@]2(C)[C@@]1(O)C(=O)COC(C)=O` (some centres not stated), for which the “activity change, negative = cytotoxicity” value was -9.95% (inactive).

Consider `O=C(Nc1ccccc1Cl)c1cnc2ccc(C3CCNCC3)cn12`, for which the “activity change, negative = cytotoxicity” value is -14.1% (inactive).

Take `C=CS(=O)(=O)NC1CCN(C(=O)CNc2cc(I)c(Cl)cc2OC)CC1`: the Potency was 14.6 µM (active).

As to `CO[C@H]1C[C@H](O[C@H]2[C@H](C)O[C@@H](O[C@@H]3/C(C)=C/C[C@@H]4C[C@@H](C[C@]5(C=C[C@H](C)[C@@H](C6CCCCC6)O5)O4)OC(=O)[C@@H]4C=C(C)[C@@H](O)[C@H]5OC/C(=C\C=C\[C@@H]3C)[C@]54O)C[C@@H]2OC)O[C@@H](C)[C@@H]1O`, the Potency is 20.6 µM (active).

With `CNc1cccc(CCOc2ccc3c(c2)CN(CC(F)(F)F)C(=O)[C@H](CC(=O)O)C3)n1`, the “activity change, negative = cytotoxicity” value is 0.263% (inactive).

`C/C(=C/CO)CCC1C(C)CCC2C(C)(C)CCCC12C` (configuration not stated): the “activity change, negative = cytotoxicity” value is 7.09% (inactive).

Turning to `CC1(CO)CC2C(O)C3=C(CC(C)(O)C2C1)C(=O)OC3` (configuration not stated), the “activity change, negative = cytotoxicity” value was 0.305% (inactive).

For the compound `CCOc1ccc(-n2c([C@@H](C)N(Cc3cccnc3)C(=O)Cc3ccc(OC(F)(F)F)cc3)nc3ncccc3c2=O)cc1`, the “activity change, negative = cytotoxicity” value was -7.56% (inactive).

In the case of `C=C1C(=O)OC2CC3(C)C(O)C(=O)C=C(C)C3CC12` (configuration not stated), the “activity change, negative = cytotoxicity” value was -20.1% (inactive).

On to `CCC(C)[C@H]1O[C@]2(C=C[C@@H]1C)C[C@@H]1C[C@@H](C/C=C(\C)[C@@H](O[C@H]3C[C@H](OC)[C@@H](O[C@H]4C[C@H](OC)[C@H](NC(C)=O)[C@H](C)O4)[C@H](C)O3)[C@@H](C)/C=C/C=C3\CO[C@@H]4[C@H](O)C(C)=C[C@@H](C(=O)O1)[C@]34O)O2` (some centres not stated), for which the Potency is 5.17 µM (active) and 18.4 µM (active).

`CCCCCCCCCC(=O)O`: the “activity change, negative = cytotoxicity” value was -6.65% (inactive).

On to `CCC(CC)Nc1nc(C)c(-c2ccc(OC(F)(F)F)cc2OC)nc1OC`, for which the “activity change, negative = cytotoxicity” value was -0.463% (inactive).

As to `CCN1CCN(Cc2ccc(NC(=O)c3ccc(C)c(Oc4ncnc5[nH]c(C)cc45)c3)cc2C(F)(F)F)CC1`, the Potency was 20.6 µM (active).
